# Hits are enriched below; roughly 6.6% of the tested compounds scored in any of these assays.
# KB-3-1 tox = qHTS assay for MDR1-selective chemotherapeutics: Primary screen using the parental adenocarcinoma cell KB-3-1. KB-3-1 viability, CellTiter-Glo ATP luminescence, 72 h. 400,000 tested, 1.4% active. Potency, µM (series often up to 46.1 µM), hits mostly cytotoxic; further: on the % scale 0 is the no-effect control and ±100 the full control effect; nearly all actives have a fitted effect of over 60% in size
#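 Cytotoxicity measured as CellTiter-Glo luminescence after 72 h at 37 C. Compound titrations were pinned onto drug-naive KB-3-1 parental adenocarcinoma cells grown in DMEM with 10% FBS, and normalized data fitted to concentration-response curves.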
# HT1080 IDH1KD tx = qHTS for induction of synthetic lethality in tumor cells producing 2HG: qHTS for the HT-1080-IDH1KD cell line; 360,000 tested, 2% active; HT-1080 IDH1 knockdown viability, ATP luminescence, 48 h; Potency, µM (top dose mostly 46.1 µM), for inactives: at the top dose activity, negative = toxicity, hits mostly cytotoxic; AID 686971, 2013;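 further: 0% = DMSO wells and -100% = cell-free medium wells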
#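 IDH1KD HT-1080 cells, 750/well, RPMI + 5% FBS; compound pinned after 2 h settling; 48 h, 37 °C; CellTiter-Glo luminescence; % activity normalised to DMSO and no-cell wells; curves fitted, classed by r2 and efficacy.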
# KB-V1 cytotox = qHTS assay for MDR1-selective chemotherapeutics: Primary screen using the drug-selected MDR subline cells KB-V1; Potency, µM (doses to about 46.1 µM), hits mostly cytotoxic; KB-V1 MDR cells viability, CellTiter-Glo, 72 h; 400,000 tested, 3.4% active; further: on the % scale 0 is the no-effect control and ±100 the full control effect; nearly all actives have a fitted effect of over 60% in size
#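 Compound-treated KB-V1 multidrug-resistant cells, 72 h, 37 degrees C; viability by CellTiter-Glo. Fitted qHTS curves give the values.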
# HT1080-NT tox = qHTS for induction of synthetic lethality in tumor cells producing 2HG: qHTS for the HT-1080-NT fibrosarcoma cell line; HT-1080-NT fibrosarcoma viability, CellTiter-Glo ATP luminescence, 48 h; Potency, µM (titrated, usually from 46.1 µM), for inactives: top-dose activity, negative = less viability, actives largely listed as cytotoxic; 360,000 tested, 1.6% active;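 further: NT is the 2HG producing partner of a matched IDH1 knockdown line; 0% = DMSO-treated cells and -100% = media-only wells without cells; nearly all actives have a fitted effect of over 55% in size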
#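 HT-1080-NT; 750 cells/well; 5% FBS RPMI; 48 h compound, 37 degrees C; CellTiter-Glo luminescence; curve fitting and curve-class assignment.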
# HepG2 tox = qHTS for Inhibitors of TGF-b: Cytotox Counterscreen. HepG2 CAGA-GFP viability, ATP luminescence, 18 h. AID 588856, 2011. Potency, µM (doses to about 46.1 µM), without a hit: at the highest dose activity change, negative = cytotoxicity, usual class: cytotoxic. 410,000 tested, 0.76% active
#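 HepG2 CAGA-GFP cells (1000/well, DMEM with 1% FBS) received compound, then TGF-beta at 500 pg/mL final, and were incubated 18 hours at 37 degrees C. Viability was read by CellTiter-Glo luminescence. Media-only wells were set as complete cell-killing and DMSO as no toxicity.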
# TGFb SMAD3 inh = qHTS for Inhibitors of TGF-b. 410,000 tested, 1.2% active. AID 588855, 2011. Potency, µM (titrated, usually from 46.1 µM), for inactives: at the highest dose activity, negative = inhibition, hits mostly inhibitors. HepG2 CAGA-GFP TGF-b/SMAD3 reporter, GFP fluorescence, 18 h; TGF-beta stimulated, 500 pg/mL final; further: on the % scale 0 is the no-effect control and ±100 the full control effect; nearly all actives have a fitted effect of over 65% in size
#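 HEPG2 CAGA-GFP cells (1000/well, DMEM with 1% FBS) were pre-incubated 2 h at 37 degrees C, given compound by pin tool, then stimulated with TGF-beta at 500 pg/mL final for 18 h before per-cell GFP fluorescence imaging.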
# Numbers without * were called inactive; i = inactive; ? = inconclusive; . = not tested or not shown. The call rests on the fitted dose curve; in most records, active means well fitted curve in the direction sought with a large enough effect; inconclusive means small, poorly fitted or top-dose-only effect, or another doubt; inactive means no such curve, though single readings can be large; an effect the other way counts as inactive or inconclusive. Potency means the concentration at half of the fitted maximal effect.
SMILES,KB-3-1 tox,HT1080 IDH1KD tx,KB-V1 cytotox,HT1080-NT tox,HepG2 tox,TGFb SMAD3 inh
Cc1nc(N/N=C/c2cccc(F)c2)cc(N2CCOCC2)n1,i,-1.4%,?,-0.8%,-18.1%,69.9%
COc1ccc(N(CC(O)Cn2c3ccccc3c3ccccc32)S(=O)(=O)c2ccccc2)cc1 (stereo not given),?,?,23.1µM*,-25.1%,-33.9%,?
C=C1[C@@H](O)[C@@H]2O[C@]3(CC[C@H](/C=C/[C@@H](C)[C@@H]4CC(C)=CC5(O[C@H](C[C@@](C)(O)C(=O)OC)CC[C@H]5O)O4)O3)CC[C@H]2O[C@@H]1[C@@H](O)C[C@H](C)[C@H]1OC2(CCCCO2)CC[C@H]1C (stereo not given in full),?,1.16µM*,18.4µM*,0.651µM*,-25.6%,0.891µM*
COc1ccccc1/C=N/Nc1cc(C)nc(N2CCOCC2)n1,i,2.8%,i,3.6%,-23.1%,-17.3%
O=C(NCc1cccnc1)c1csc([C@@H]2O[C@H](CO)[C@H](O)[C@H](O)[C@H]2O)n1,i,18.3%,i,0.9%,4.6%,1.4%
Cc1ccc(SCCC(=O)N/N=C/c2ccccc2O)cc1,?,?,?,-29.7%,-37.2%,3.2%
Cc1ccc2nc(N3C(=O)CNC3=S)sc2c1,?,16.4µM*,?,?,-135.8%,11.2µM*
O=C(Nc1ccc(OC(F)(F)F)cc1)C(Cc1ccccc1)NS(=O)(=O)c1cccc2nsnc12 (stereo not given),i,.,i,.,-34.1%,-32.2%
CN1CCN(/N=C/c2ccc(N(c3ccccc3)c3ccccc3)cc2)CC1,i,-5.0%,i,-13.3%,4.4%,2µM*
CCOC(=O)c1cc2c(=O)n3ccccc3nc2n(Cc2ccco2)c1=NC(=O)c1c(F)cccc1Cl,i,.,i,.,6.0%,?
COCCN(Cc1ccc(OC)cc1)c1c(C)nc2ccc(C(=O)NCCc3c[nH]c4ccccc34)cn12,i,-5.9%,i,-21.5%,-19.4%,-5.0%
CN(C)S(=O)(=O)c1ccc2c(c1)N(CC(=O)NCc1ccccc1)C(=O)C1CCCCN21 (stereo not given),i,.,i,.,3.4%,-3.4%
CCOC(=O)c1c(C)oc2nc(C)nc(NCc3ccc(F)cc3)c12,i,.,i,.,-14.4%,-11.0%
CCn1c(SCC(N)=O)nnc1-c1cc2c(C)nn(-c3ccccc3)c2s1,i,-0.5%,13µM*,-4.2%,0.8%,7.0%
CC(NC(=O)CSc1nc(-c2cccc(Cl)c2)nc2cc(=O)[nH]n12)c1nc2ccccc2n1C (stereo not given),i,.,i,.,0.2%,3.8%
Cc1cccc(NC(=S)N=Nc2c(O)[nH]c3ccccc23)c1,i,?,i,?,-28.4%,?
COc1cc(NC(=O)CSc2nc(C)c(C(=O)Nc3ccccc3)c(-c3ccc(OC)c(OC)c3)c2C#N)c(OC)cc1Cl,i,.,i,.,-17.1%,-15.7%
CC(OC(=O)c1ccccc1OCC(=O)Nc1ccc(Br)cc1)C(=O)NC1CCCC1 (stereo not given),.,11.0%,.,6.4%,.,.
CCn1c(=O)c(C(=O)NNS(=O)(=O)c2ccc(Cl)cc2)c(O)c2ccccc21,i,0.7%,14.6µM*,-1.3%,-0.2%,-7.4%
O=C(CSc1nnc2[nH]c(=O)cc(-c3ccccc3)n12)Nc1ccc(OC(F)(F)F)cc1,.,.,.,.,-1.5%,-4.9%
COc1cccc(C2CC(c3cccs3)=NN2C(=O)CSc2nc3ccccc3s2)c1OC (stereo not given),?,2.2%,11.6µM*,10.1%,-30.7%,?
COc1ccc(C(C)=O)cc1CSc1nc2ccccc2c(=O)n1-c1ccccc1C,i,-15.4%,20.6µM*,-16.1%,9.0%,1.3%
Nc1cc(N2CCCC2)c(Cl)cc1[N+](=O)[O-],?,-0.6%,8.2µM*,-8.8%,19.1%,1.7%
CCOC(=O)N1CCN(C(=O)CSCC(=O)Nc2nc(-c3ccc(-c4ccccc4)cc3)cs2)CC1,?,?,i,?,-26.0%,-25.4%

# Assay outcomes deposited in PubChem by National Center for Advancing Translational Sciences (NCATS).
